Pol beta inh: inhibitors of human DNA polymerase beta. P06746. Pol beta primer extension/strand displacement, fluorescence kinetic. Potency, µM (doses to about 114 µM), actives largely listed as inhibitors. 340,000 tested, 1.3% active. AID 485314
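Preincubation: enzyme (10 nM) with compound, 15 min, RT. Reaction: substrate added to 50 nM final. Reads: 0 and 10 min. Analysis: normalized, Hill fit.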
POLK inh: DNA polymerase kappa (human) inhibition | Potency, µM (titrated, usually from 107 µM), usual class: inhibitors | purified Pol kappa, fluorescent DNA synthesis assay, 10 min | Q9UBT6 | AID 588579 | 400,000 tested, 0.53% active
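Readout: fluorescence, taken kinetically at 0 and 10 min. Conditions: 10 nM Pol kappa, 15 min RT compound preincubation, 50 nM substrate final. Controls: enzyme-free buffer wells.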
L3MBTL1 block: blocks human L3MBTL1; Q9Y468; AlphaScreen L3MBTL1–H3K9me1 peptide binding; Potency, µM (doses to about 57.1 µM), most hits filed as inhibitors; 230,000 tested, 0.66% active; AID 485360; note: nearly all actives have a fitted effect of over 60% in size
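L3MBTL1 50 nM + b-AHA-H3(1-15)K9me1 75 nM, 30 min RT; compound added, 30 min RT; streptavidin donor/Ni-chelate acceptor beads 10 ug/mL each final, 30 min RT dark; AlphaScreen read.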
POLH inh: DNA polymerase eta (human) inhibition | recombinant Pol eta, fluorescent DNA replication assay | Potency, µM (titrated, usually from 114 µM), actives largely listed as inhibitors | 390,000 tested, 1.2% active
Target sequence (Q9Y253 whole entry, looked up): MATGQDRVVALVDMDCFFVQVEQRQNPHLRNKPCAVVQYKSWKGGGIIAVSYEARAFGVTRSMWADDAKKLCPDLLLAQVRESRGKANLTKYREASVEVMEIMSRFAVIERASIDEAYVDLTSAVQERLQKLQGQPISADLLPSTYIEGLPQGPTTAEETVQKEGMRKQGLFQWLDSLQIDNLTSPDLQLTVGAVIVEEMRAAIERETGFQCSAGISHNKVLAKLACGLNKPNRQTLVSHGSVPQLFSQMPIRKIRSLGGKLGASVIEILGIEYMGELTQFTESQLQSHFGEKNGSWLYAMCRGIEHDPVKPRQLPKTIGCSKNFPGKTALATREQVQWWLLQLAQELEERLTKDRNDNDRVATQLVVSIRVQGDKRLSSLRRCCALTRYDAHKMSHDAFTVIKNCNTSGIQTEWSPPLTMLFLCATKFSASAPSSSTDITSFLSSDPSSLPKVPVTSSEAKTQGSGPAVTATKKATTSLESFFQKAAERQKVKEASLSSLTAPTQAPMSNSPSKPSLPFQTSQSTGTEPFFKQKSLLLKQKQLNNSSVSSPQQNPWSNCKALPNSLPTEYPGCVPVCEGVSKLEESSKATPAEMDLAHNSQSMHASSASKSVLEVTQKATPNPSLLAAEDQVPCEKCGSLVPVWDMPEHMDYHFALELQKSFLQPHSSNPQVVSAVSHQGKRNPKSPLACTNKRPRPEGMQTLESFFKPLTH
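Pol eta (10 nM) was preincubated with compounds for 15 min at room temperature, after which fluorescent replication substrate (50 nM final) was added to start the reaction. Fluorescence was read kinetically at 0 and 10 min.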
Pol iota inh: DNA polymerase iota (human) inhibition; Q9UNA4; Pol iota fluorescent replication assay, 10 min; Potency, µM (doses to about 115 µM), hits mostly inhibitors; 390,000 tested, 1% active
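Pol iota at 10 nM preincubated 15 min with compounds at room temperature; reaction started with fluorescent substrate, 50 nM final. Fluorescence read kinetically at 0 and 10 min; buffer-only wells as negative control.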
A number is an active result; . = inactive; ? = inconclusive; / = no result given; [ ] = dose if it differs, or a comment. Rows were chosen to be rich in hits. Some 2.4% of all compounds tested hit in one or more screens of this group. Calls come from the whole dose curve; as a rule, active = well fitted curve in the direction sought with a large enough effect; inconclusive = small, poorly fitted or top-dose-only effect, or another doubt; inactive = no such curve, though single readings can be large; an effect the other way counts as inactive or inconclusive.

SMILES | Pol beta inh | POLK inh | L3MBTL1 block | POLH inh | Pol iota inh
O=C(NC(=S)Nc1ccccc1N1CCCC1)c1ccc([N+](=O)[O-])cc1 | . | . | 7.08µM | . | .
O=C(Cc1ccccc1)Nc1ccc2oc(-c3ccncc3)nc2c1 | 22.4µM | . | / | ? | ?
COc1cc(OC)c2c(c1C(CCN1CCN(c3ccccc3)CC1)c1ccc(N(C)C)cc1)OC(=O)CC2c1ccc(N(C)C)cc1 (configuration not stated) | / | . | / | / | .
ClC(Cl)(c1nnnn1-c1ccccc1)c1nnnn1-c1ccccc1 | . | . | . | . | 14.1µM
COc1ccc2c3c(c(=O)oc2c1)C1O[C@](CCCCN2C(=O)c4ccccc4C2=O)(Cc2cc(OC)c(OC)cc21)O3 | .[22.9 µM] | / | / | / | /
CCOc1ccc(/C=C2/SC(=O)NC2=S)cc1 | ? | ? | . | . | 89µM
Cc1ccc(C)c(N(CC(=O)N/N=C/c2ccc(-c3ccc([N+](=O)[O-])cc3)o2)S(=O)(=O)c2ccccc2)c1 | . | . | . | . | .
O=c1c2ccccc2nc(/C=C/c2ccc([N+](=O)[O-])o2)n1CCCO | ? | . | . | 16µM | .
COC(=O)c1scc(S(C)(=O)=O)c1-n1cccc1 | . | . | . | . | .
C[C@@H]1COC(=O)O1 | / | . | / | / | /
O=C(Nc1cccc(C(F)(F)F)c1)c1ccc2nc(-c3ccco3)c(-c3ccco3)nc2c1 | 10µM | 44.7µM | / | 8.91µM | 15.8µM
FC(F)(F)c1ccccc1-c1ccc2ncnc(NCc3cccnc3)c2c1 | / | . | / | / | /
O=C(Cc1cccs1)Nc1ccc(N2CCOCC2)cc1 | 25µM | . | . | 25µM | ?
O=C(NCCSCc1ccco1)c1ccc(=O)[nH]c1 | . | . | / | . | 50µM
O=C(NCc1ccccc1)c1cc(-c2ccco2)on1 | . | . | / | . | .
CCc1ccccc1Nc1nn2c(=O)c3ccc(C(=O)NCc4ccccc4Cl)cc3nc2s1 | . | . | / | . | ?
CCc1nc2oc3cc(OC)ccc3c(=O)c2c(=O)n1-c1ccccc1 | . | . | / | . | .
CCOc1cccc(NC(=O)/C(C#N)=C/c2cccnc2)c1 | . | . | / | . | .
O=C(COC(=O)c1ccc(Cl)nc1)Nc1ncc(Cl)cc1Cl | ? | . | ? | 35µM | .
COc1ccc(CNCc2ccccc2)cc1COc1ccc(NC(C)=O)cc1 | / | . | / | / | .
CCOC(=O)c1cc(S(=O)(=O)NCc2ccc(OC)cc2)[nH]n1 | . | . | / | . | .
O=C(/C=C/c1ccccc1)c1ccc2ccccc2c1 | / | . | / | . | 22µM
COc1ccc(/C=N/NC(=O)c2nn(-c3ccccc3)c(=O)c3c(N)scc23)cc1 | ? | 35.5µM | ? | . | 12.6µM
COc1cccc(Cn2cccc(NC(=O)Nc3ccccc3C)c2=O)c1 | . | . | . | . | 13µM
Cc1ccc(C(=O)Nc2nnc(S(=O)(=O)N3CCN(c4ccc(F)cc4)CC3)s2)cc1 | . | . | / | . | .
SMILES | Pol beta inh | POLK inh | L3MBTL1 block | POLH inh | Pol iota inh
Cc1nn(-c2ccccn2)c2c1-c1nc(N)ncc1CC2 | . | . | . | . | .
COc1cc2c(c(OC)c1)C(c1cccc(F)c1F)CC(=O)N2 (configuration not stated) | . | . | / | . | .
O=C(O)/C=C/c1ccc(S(=O)(=O)Nc2ccc(OCc3ccccc3)cc2)cc1 | ? | . | / | . | .
CC(=O)N1c2ccc(S(=O)(=O)NCC3CCC(C(=O)N4CCC(C)CC4)CC3)cc2CC1C (configuration not stated) | . | . | / | . | 79µM
Cc1ccc(C(=O)Oc2ccc(Br)cc2C(=S)N2CCOCC2)cc1 | . | . | / | . | .
COc1ccccc1N(C(C)=O)C1=C(Cl)C(=O)c2ccccc2C1=O | / | / | / | 50µM | /
Cc1nn(Cc2noc(C(=O)NC3CCC(C)CC3)n2)c(C)c1Br (configuration not stated) | . | . | / | . | .
CO/N=C(\C(=O)N[C@@H]1C(=O)N2C(C(=O)O)=C(COC(N)=O)CS[C@H]12)c1ccco1 | ? | ? | ? | 2.51µM | 39.8µM
CC(=O)N1CCc2cc(S(=O)(=O)NC(C(=O)NC(C)c3ccccc3)C(C)C)ccc21 (configuration not stated) | . | . | / | . | .
Cc1cccc(N2CCN(C(=O)/C=C/c3cccs3)CC2C)c1 (configuration not stated) | ? | . | / | . | .
CC(=O)N1CCc2cc(S(=O)(=O)NC(C(=O)NC3CCCc4ccccc43)C(C)C)ccc21 (configuration not stated) | 31.6µM | . | / | . | .
CCCS(=O)(=O)c1c(S(=O)(=O)CCC)c2cc(C(C)(C)C)ccn2c1C(=O)c1ccccc1 | . | . | / | 89µM | .
CC(C)=C1CCC(C)CC1=NNC(N)=S (configuration not stated) | / | . | / | . | .
COc1ccc(Cc2nc3ccc(S(=O)(=O)N4CCOCC4)cc3[nH]2)cc1 | . | . | . | . | 79.4µM
O=C1CSC(=S)N1/N=C/c1cc(Br)c(O)c(Br)c1 | 20µM | 16µM | / | 11µM | 14µM
O=C(c1cc(-c2ccccc2)on1)N1CCCc2ccccc21 | . | . | . | . | .
N[C@H](C(=O)O)[C@H]1C[C@H]1C(=O)O | / | .[19.4 µM] | / | / | /
CCOC(=O)C1CCN(S(=O)(=O)c2ccc3c(c2)CC(=O)N3C)CC1 | . | . | / | ? | 14.1µM
CC(=O)NC1CCCC1C#N (configuration not stated) | / | . | / | / | .
Cc1cc(=O)oc2cc(OCc3ccc(C(=O)OCC(=O)N(C)C4CCS(=O)(=O)C4)cc3)ccc12 (configuration not stated) | ? | . | . | . | .
Cc1cc(N/N=C/c2ccc(O)cc2)c2cccc(C)c2n1 | 25µM | . | . | ? | .
C#CCOCCOCCOCCNc1nc(N2CCN(C(=O)[C@H](Cc3ccc(O)cc3)n3cc([C@@H](N)CC(C)C)nn3)CC2)nc(N2CCN(C(=O)[C@H](Cc3ccc(O)cc3)n3cc([C@@H](N)CC(C)C)nn3)CC2)n1 | 32µM | / | . | / | /
COc1ccc(NC(=O)/C(Cl)=C(/Cl)S(=O)Cc2ccccc2)cn1 (configuration not stated) | . | . | / | . | 32µM
CCN(C)c1ccc(/C=C/c2ccnc3ccccc23)cc1 | / | . | / | / | ?
COc1ccccc1C(=O)NC1(C(F)(F)F)C(=O)Nc2c1c(=O)[nH]c(=O)n2CCc1ccccc1 (configuration not stated) | . | . | / | . | .
SMILES | Pol beta inh | POLK inh | L3MBTL1 block | POLH inh | Pol iota inh
CN(C)C(CNC(=O)CCc1nc2sc3c(c2c(=O)[nH]1)CCCC3)c1ccccc1 (configuration not stated) | / | . | . | . | ?
CCNc1nc(NC(C)C)nc(Nn2cnnc2)n1 | 35µM | . | / | . | .
CC1(C)Cc2c(sc(NC(=O)COc3cccc4ccccc34)c2C#N)C(C)(C)N1 | 22.4µM | . | . | ? | ?
Cc1cc(C(F)(F)F)c2c(N)c(C(=O)Nc3c(Cl)cccc3Cl)sc2n1 | . | . | / | . | .
O=C(CC1C(=O)N(c2ccc(F)cc2)C(=O)N1Cc1cccnc1)Nc1ccc(F)cc1 (configuration not stated) | . | . | / | . | .
C=CCOc1ccc(/C=C2\SC(=S)N(C(C(=O)O)c3ccccc3)C2=O)cc1 (configuration not stated) | . | . | . | 79.4µM | ?
COc1ccc(CCNC(=O)c2ccc3nc(-c4ccco4)c(-c4ccco4)nc3c2)cc1OC | 35.5µM | 44.7µM | ? | 79.4µM | 12.6µM
O=C(O)CCc1ccc(-c2ccccc2)n1CC(=O)O | . | . | . | . | ?
